High-throughput results deposited in PubChem by National Center for Advancing Translational Sciences (NCATS).
ELG1 genotoxic = genotoxicity induction in ELG1-luciferase HEK293T cells | HEK293T ELG1-luciferase reporter, luminescence, 16 h | Potency, µM (highest dose often 46 µM), inactives show at the top dose activity change, positive = activation, usual class: activators | 330,000 compounds, 1.3% hits; note: % of control where 0% means no effect; nearly all actives have a fitted effect of over 60% in size
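After overnight (16 hr) compound treatment at 37 °C, ELG1-luciferase HEK293T cells were lysed with ONE-Glo; luminescence quantified 30 min later at room temperature.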
SMN2 splice up = SMN2 splice variant enhancement | HEK293 SMN2-luciferase splicing reporter, luminescence, 30-36 h | Potency, µM (series often up to 46.1 µM), without a hit: at the highest dose activity change, positive = activation, actives largely listed as activators | 210,000 compounds, 2.8% hits; note: % of control where 0% means no effect; nearly all actives have a fitted effect of over 55% in size
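qHTS luciferase splicing reporter: luminescence rises when SMN2 exon 7 is included in transfected HEK293 cells. Compound exposure lasted 30-36 h at 37C, with 4.5 mM final sodium butyrate as control, followed by a ONE-Glo read.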
NPC1 promoter act = NPC1 promoter activation; AID 485313; Potency, µM (top dose mostly 9.22 µM), for inactives: at the highest dose activation, hits mostly activators; 320,000 compounds, 2.4% hits; Huh7 NPC1 promoter luciferase reporter, 24 h; note: % of control where 0% means no effect; nearly all actives have a fitted effect of over 60% in size
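Stably transfected Huh7 (NPC1 promoter→luciferase), 1500 cells/well in Opti-MEM + 10% FBS, 2 h settle, then compound 24 h at 37 °C. Luminescence after 10 min with Amplite reagent.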
Rab9 promoter act = Rab9 promoter activation; Huh7 Rab9 promoter-luciferase reporter, luminescence, 24 h; AID 485297; Potency, µM (titrated, usually from 9.22 µM), for inactives: at the highest dose activation, negative = inhibition, most hits filed as activators; 320,000 compounds, 2.8% hits; note: % of control where 0% means no effect; nearly all actives have a fitted effect of over 60% in size
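Cell-based reporter: Huh7 stable for Rab9 promoter-driven luciferase, plated in reduced-serum medium with 10% FBS at 1500 cells/well, compound-treated 24 h at 37 °C, luminescence read after 10 min reagent.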
FLuc modulator = firefly luciferase modulation, counter-screen for miR-21 project; P08659; purified FLuc, Km substrates, luminescence inhibition; Potency, µM (series often up to 57.5 µM), for inactives: at the top dose activity change, negative = inhibition, actives largely listed as inhibitors; 360,000 compounds, 6.9% hits;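 note: plate controls were vehicle for no effect and reference inhibitor for full effect; nearly all actives have a fitted effect of over 55% in size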
Target sequence (P08659 whole entry, looked up): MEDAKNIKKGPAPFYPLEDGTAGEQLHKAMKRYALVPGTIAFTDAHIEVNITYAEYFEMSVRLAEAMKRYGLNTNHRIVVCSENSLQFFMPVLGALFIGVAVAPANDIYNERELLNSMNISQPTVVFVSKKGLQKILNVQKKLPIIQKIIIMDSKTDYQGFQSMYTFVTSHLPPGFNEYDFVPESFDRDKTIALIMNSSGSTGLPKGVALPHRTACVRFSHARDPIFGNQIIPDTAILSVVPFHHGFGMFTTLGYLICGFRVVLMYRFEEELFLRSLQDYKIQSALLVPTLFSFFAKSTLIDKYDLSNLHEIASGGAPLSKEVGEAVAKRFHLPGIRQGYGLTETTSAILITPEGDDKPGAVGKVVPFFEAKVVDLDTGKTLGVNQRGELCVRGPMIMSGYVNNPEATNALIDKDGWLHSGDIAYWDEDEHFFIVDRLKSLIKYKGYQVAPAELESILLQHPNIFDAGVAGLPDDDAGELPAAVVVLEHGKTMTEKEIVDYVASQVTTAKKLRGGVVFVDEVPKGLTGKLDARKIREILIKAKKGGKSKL
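Purified P. pyralis luciferase (10nM final) with 10uM D-luciferin and 10uM ATP (Km levels) in 50mM Tris acetate pH 7.5, 10mM Mg acetate, 0.01% Tween-20, 0.05% BSA; qHTS 6-point titration, ~60 µM downward; luminescence read.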
ELG1 repair inh = inhibitors of ELG1-dependent DNA repair in HEK293T cells; HEK293T ELG1-luciferase reporter, luminescence, 16 h; DNA damage induced by 5-fluorouridine; 330,000 compounds, 2.3% hits; Potency, µM (top dose mostly 46.1 µM), for the others: at the top dose activity change, negative = inhibition, hits mostly inhibitors; AID 504467; note: % is set by controls: 0 for no effect and ±100 for the full control effect; nearly all actives have a fitted effect of over 55% in size
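HEK293T cells expressing luciferase-tagged ELG1 (2,000/well) received 5-Fluorouridine plus compound or DMSO for 16 hr at 37 °C. Luciferase was read by ONE-Glo luminescence after 30 min at room temperature.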
Active calls of the source: *; ? = inconclusive; . = no result given; [ ] = dose if it differs, or a comment. Only some compounds are listed: those with a hit (about 9.2% of all), similar ones and a draw of the others. Calls come from the whole dose curve; as a rule, active = well fitted curve in the direction sought with a large enough effect; inconclusive = small, poorly fitted or top-dose-only effect, or another doubt; inactive = no such curve, though single readings can be large; an effect the other way counts as inactive or inconclusive. Potency is the fitted concentration of half-maximal effect.

SMILES	ELG1 genotoxic	SMN2 splice up	NPC1 promoter act	Rab9 promoter act	FLuc modulator	ELG1 repair inh
CCc1ccccc1N(CC)C(=O)C(=O)Nc1ccc2nc3n(c(=O)c2c1)CCCCC3	.	-3%	.	.	-1%	.
C=CCSc1n[nH]c(-c2ccccc2)n1	?	16%	28%	28%	?	?
NCCCCCc1nnc(SCc2ccc(F)cc2)o1	.	-3%	.	.	-4%	.
O=c1c2c(nc3cc(-c4ccccc4Cl)[nH]n13)CCS2	?	16µM*	?	3.5µM*	8.5µM*	?
COc1ccc(C2(C)NC(=O)N(CC(=O)Nc3ccc(-c4nc5ccc(C)cc5s4)cc3)C2=O)cc1 (stereo not given)	?	7.1µM*	4µM*	2.2µM*	3.4µM*	?
COC(=O)c1sccc1NC(=O)CC1C(=O)NCCN1C(=O)c1ccc(F)cc1 (stereo not given)	-1%	.	1%	-2%	-1%	-2%
CCCCOc1ccc(S(N)(=O)=O)cc1	1%	-9%	0%	-6%	1%	14%
COc1ccc(C2CC(C(F)(F)F)n3nc(C(=O)NCc4cn(C)nc4C)c(Cl)c3N2)cc1 (stereo not given)	-11%	-23%	-4%	-8%	0%	23µM*
C/C(=C\C(=S)Nc1ccccc1)Nc1ccc2ccccc2c1	26%	-2%	16%	14%	17µM*	?
O=C(COC(=O)/C=C/c1ccccc1[N+](=O)[O-])NCc1ccco1	2%	.	.	.	.	0%
Nc1c2c(nc3ccc(Br)cc13)N(C1CCCCC1)CC2	-8%	-10%	-2%	-4%	?	6%
Cc1ccnc(NC(=O)c2ccc(Cl)s2)c1	?	.	3.2µM*	1.6µM*	7.6µM*	?
C=CCn1cc(CN2CCC(C(=O)Nc3cccc(-c4cccc(Cl)c4)c3)CC2)c(C)n1	1%	.	-2%	1%	-2%	3%
Cc1cc(Nc2ccc(Cl)cc2)nc(-c2ccccc2O)n1	-6%	.	-2%	3%	?	-1%
COc1cccc(C(=O)Nc2cccc(SC)c2)c1	9.2µM*	?	24%	?	9.5µM*	?
COc1ccc2oc(C(=O)NCCc3ccccc3)c(C)c2c1	?	.	0.45µM*	?	?	?
CCOC(=O)c1ccc(N=NN(C)C)cc1	?	.	?	?	19µM*	?
COc1ccccc1NC(=O)c1sc2nc(C)c(C(=O)Nc3ccc(C)cc3C)c(-c3ccc(C)o3)c2c1N	.	-2%	.	.	1%	.
O=C(NC12CC3CC(CC(C3)C1)C2)c1cccc([N+](=O)[O-])c1	-3%	.	2%	3%	-11%	-8%
COc1ccc(OC)c(NC(=O)CN2CCC(C(=O)c3ccc(C)cc3)CC2)c1	-13%	2%	7%	-3%	0%	21µM*
CCS(=O)(=O)c1ccc(-c2csc(-c3ccccc3Cl)n2)c(Cl)c1Cl	?	-17%	6%	2%	-19%	6%
O=C(c1ccc2c(c1)N(Cc1ccc(Cl)cc1)C(=O)c1ccccc1S2(=O)=O)N1CCC(Cc2ccccc2)CC1	.	-5%	.	.	-3%	.
COc1ccc(C)cc1NC(=O)c1cc2c(s1)-c1ccccc1SC2	.	-4%	.	.	-15%	.
CC(=O)Nc1sc2c(c1C#N)CCCC2	.	-5%	.	.	3%	.
CCOC(=O)N1N=C(c2ccccc2)CC1(O)C(C)(F)F (stereo not given)	0%	8%	-4%	-5%	6%	6%
SMILES	ELG1 genotoxic	SMN2 splice up	NPC1 promoter act	Rab9 promoter act	FLuc modulator	ELG1 repair inh
CN1C(=O)C(CC(=O)O)S/C1=N\N=C\c1ccc(O)cc1O (stereo not given)	0%	.	-14%	3%	15µM*	0%
COc1ccc(-n2ncc(C(=O)N3CCN(Cc4ccccc4)CC3)c2C2CCN(C(=O)OC(C)(C)C)CC2)cc1	.	.	.	.	1%	.
CC1(OC(=O)c2ccc(Cl)nc2)C(=O)C=c2cc(-c3ccsc3)ncc2=C1OC(=O)C1CCCC1 (stereo not given)	.	-1%[9.22 µM]	.	.	.	.
C[C@H](C(=O)O)c1cccc(Oc2ccccc2)c1	.	-5%[20.6 µM]	.	.	.	.
O=c1c2ccccc2nc2c3ccccc3cnn12	?	?	?	2.2µM*	?	?
Cc1ccsc1/C=N/NC(=O)c1ccc2c(c1)OCCO2	1.6µM*	.	0.63µM*	0.35µM*	0.95µM*	?
CCc1ccc(NC(=O)NCCc2c(C)nn(C)c2C)cc1	.	.	.	.	-1%	.
O=C(CN1CCOCC1)Nc1ccc([N+](=O)[O-])cc1	2%	.	0%	-2%	-1%	2%
CN1/C(=C\C(=O)c2cccs2)Sc2ccccc21	?	.	?	3.5µM*	1.5µM*	?
O=C(Nc1ccc2c(c1)OCO2)c1cnccn1	23%	11µM*	3.5µM*	2.5µM*	?	?
O=C(Nc1ccccc1)Nc1cccc2nsnc12	?	11µM*	4.5µM*	3.2µM*	7.6µM*	?
COc1cccc2cc(C(=O)Nc3ccccc3C)/c(=N/O)oc12	?	.	?	17%[1.84 µM]	6.7µM*	?
CC12CCC(C(=O)NCc3ccccc3)(OC1=O)C2(C)C (stereo not given)	0%	14%	13%	-2%	3%	4%
O=C(c1ccc2c3n(nc2c1)-c1ccc(Cl)cc1CO3)N1CCCCC1	?	.	2.2µM*	1.8µM*	5.4µM*	?
CC1CCCN(c2csc3ccccc3c2=O)C1 (stereo not given)	.	.	.	.	8.5µM*	.
CC(C)N=c1scc(-c2ccco2)n1/N=C/c1ccc(O)c(O)c1	?	?	3%	-19%	9.5µM*	?
Cc1ccc2oc(=O)n(Cc3ccccc3Cl)c2c1	.	-2%	.	.	-18%	.
CCOc1ccc(CCNC(=O)c2cn(CC)c3ccc(S(=O)(=O)N4CCc5ccccc5C4)cc3c2=O)cc1OCC	.	1%	.	.	-10%	.
